For experiment [1], the target named is human RAR-related Orphan Receptor beta (RORb), RORB (gene 6096) (UniProt Q92753). The experiment is described as follows: ATG_RORb_TRANS: Attagene TRANS-FACTORIAL HepG2 Assay for human RAR-related Orphan Receptor beta (RORb) (AID 2283010; active = hit-call score of the fitted dose curve at least 0.9, where 1 is the maximum). In outline:
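In this TRANS-format test, human HepG2 cells express chimeric NR-Gal4 fusion proteins driving GAL4-UAS reporters. After 24 h dosing, reporter transcripts are measured by fluorescent RT-PCR/capillary electrophoresis, with DMSO as negative control.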

Experiment [2] addresses Retinoic acid receptor RXR-alpha (Homo sapiens) (UniProt P19793). The experiment is described as follows: ATG_RXRa_TRANS: Attagene TRANS-FACTORIAL HepG2 Assay for human Retinoid X Receptor alpha (RXRa) (AID 2283012; active = hit-call score of the fitted dose curve at least 0.9, where 1 is the maximum). In outline: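 Cells (HepG2) carried transiently transfected GAL4-responsive reporter units. Following a 24 h chemical incubation, reporter mRNA induction was read via RT-PCR fragment analysis; DMSO served as negative control and baseline.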

In experiment [3] the target is human Retinoid X Receptor beta (RXRb), RXRB (gene 6257) (UniProt P28702). The experiment is described as follows: ATG_RXRb_TRANS: Attagene TRANS-FACTORIAL HepG2 Assay for human Retinoid X Receptor beta (RXRb) (AID 2283013; active = hit-call score of the fitted dose curve at least 0.9, where 1 is the maximum). The gist of the method: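 Multiplexed TRANS reporter assay in HepG2; 24 h dosing; reporter mRNA by RT-PCR/CE fluorescence; gain-of-signal relative to DMSO.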

Read-out in experiment [4]: E-selectin (Homo sapiens) (UniProt P16581)
Kind of experiment: BSK_3C_Eselectin: BioMAP Diversity Plus: 3C Assay for Eselectin Biomarker Activity (AID 2283015).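 For outcome: cell surface E-selectin protein quantified by ELISA 24 h after dosing.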 The conditions noted are these: primary human endothelial cells (HUVEC); actives raise or lower the signal. In outline: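 ELISA read-out of E-selectin on endothelial monolayers after 24 h chemical treatment. Human umbilical vein primary cells served as the system, with DMSO defining baseline activity for bidirectional fitting.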

Read-out in experiment [5]: Interleukin-1 alpha (IL1a), IL1A (gene 3552)
Kind of experiment: BSK_BE3C_IL1a: BioMAP Diversity Plus: BE3C Assay for Interleukin-1 alpha (IL1a) Biomarker Activity (AID 2283016). To be noted: primary human bronchial epithelial cells; actives raise or lower the signal. In outline:
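Cultures of primary human bronchial epithelial cells receive test chemical. After 24 h, IL-1a is quantified by ELISA, while parallel wells are fixed in TCA and SRB-stained for total protein. Changes in either direction are fitted relative to DMSO.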

Read-out in experiment [6]: Monocyte Chemoattractant Protein-1 (MCP1), CCL2 (gene 6347)
The experiment is described as follows: BSK_3C_MCP1: BioMAP Diversity Plus: 3C Assay for Monocyte Chemoattractant Protein-1 (MCP1) Biomarker Activity (AID 2283017). The conditions noted are these: primary human endothelial cells (HUVEC); actives raise or lower the signal. In outline: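 ELISA read-out of MCP-1 from human umbilical vein endothelial cell cultures harvested 24 h post-dosing. Gain or loss of signal was fitted relative to DMSO.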

Read-out in experiment [7]: Monocyte Chemoattractant Protein-1 (MCP1), CCL2 (gene 6347)
The experiment is described as follows: BSK_4H_MCP1: BioMAP Diversity Plus: 4H Assay for Monocyte Chemoattractant Protein-1 (MCP1) Biomarker Activity (AID 2283018). The conditions noted are these: primary human endothelial cells (HUVEC); actives raise or lower the signal. The gist of the method: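 Readout: MCP-1 ELISA on compound-treated HUVEC, sampled 24 h post-dosing. Baseline and negative control DMSO; bidirectional fit. Overt toxicity checked alongside by sulforhodamine B protein staining at time of biomarker measurement.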

Read-out in experiment [8]: Human Leukocyte Antigen - DR isotype (HLADR), HLA-DRA (gene 3122)
Kind of experiment: BSK_3C_HLADR: BioMAP Diversity Plus: 3C Assay for Human Leukocyte Antigen - DR isotype (HLADR) Biomarker Activity (AID 2283019).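 For outcome: ELISA of cell-surface HLA-DR on HUVEC 24 h after dosing.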 The conditions noted are these: primary human endothelial cells (HUVEC); actives raise or lower the signal. The gist of the method:
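ELISA readout of surface HLA-DR on human umbilical vein endothelium, taken 24 h after chemical treatment. Gain- and loss-of-signal were both fitted relative to DMSO.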

Read-out in experiment [9]: Interleukin-8 (IL8), CXCL8 (gene 3576)
Kind of experiment: BSK_3C_IL8: BioMAP Diversity Plus: 3C Assay for Interleukin-8 (IL8) Biomarker Activity (AID 2283020). To be noted: primary human endothelial cells (HUVEC); actives raise or lower the signal. In outline:
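Human vascular endothelial cells (umbilical vein) in the 3C system; IL-8 level detected by ELISA at 24 h post-dose, with DMSO as baseline.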

Read-out in experiment [10]: Monokine induced gamma interferon (MIG), CXCL9 (gene 4283)
Kind of experiment: BSK_3C_MIG: BioMAP Diversity Plus: 3C Assay for Monokine induced gamma interferon (MIG) Biomarker Activity (AID 2283021).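 For AC50: MIG protein level measured by immunoassay in the treated endothelial cultures.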 To be noted: primary human endothelial cells (HUVEC); actives raise or lower the signal. In outline:
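After 24 h of treatment, human umbilical vein endothelial cultures (3C system) had their MIG biomarker level determined by ELISA, with DMSO serving as negative control.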

The target in experiment [11] is human Vitamin D Receptor (VDR), VDR (gene 7421) (UniProt P11473). Kind of experiment: ATG_VDR_TRANS: Attagene TRANS-FACTORIAL HepG2 Assay for human Vitamin D Receptor (VDR) (AID 2283022; active = hit-call score of the fitted dose curve at least 0.9, where 1 is the maximum). The gist of the method: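 Steps: transfect HepG2 with GAL4-UAS-driven reporter constructs; dose compounds 24 h; isolate RNA, reverse-transcribe, PCR-amplify with 6-FAM-labelled primer extension and HpaI digestion; quantify fragments by capillary electrophoresis relative to DMSO.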

Experiment [12] in a line: BSK_3C_SRB: Viability Assessment in the BioMAP Diversity Plus: 3C Assay (AID 2283023).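 Note: fitted both ways against DMSO so a hit may be signal rise or drop.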 To be noted: primary human endothelial cells (HUVEC). The gist of the method: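 Absorbance at 560 nm of sulforhodamine B-stained (0.1%) total protein served as a cytotoxicity readout in human umbilical vein endothelial cells, 24 h after chemical treatment. Signal was fitted bidirectionally relative to DMSO.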

Read-out in experiment [13]: Matrix Metallopeptidase 1 (MMP1), MMP1 (gene 4312)
Kind of experiment: BSK_BE3C_MMP1: BioMAP Diversity Plus: BE3C Assay for Matrix Metallopeptidase 1 (MMP1) Biomarker Activity (AID 2283024). The conditions noted are these: primary human bronchial epithelial cells; actives raise or lower the signal. In outline: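 Dose cells, wait 24 h, run MMP1 ELISA; cells are human bronchial epithelial primaries. Both increases and decreases relative to DMSO counted.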

Experiment [14] can be described thus: BSK_3C_Vis: BioMAP Diversity Plus: 3C Assay for Morphology Visualization (AID 2283025).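 For AC50: light microscopy image of cell morphology used as background control.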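 Note: fitted both ways so gain or loss versus DMSO counts.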 The conditions noted are these: primary human endothelial cells (HUVEC). In outline: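 Endothelial cells from human umbilical vein were treated with test chemicals for 24 h and inspected by light microscopy for changes in cell conformation.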
Experiment [15] can be described thus: BSK_4H_SRB: Viability Assessment in the BioMAP Diversity Plus: 4H Assay (AID 2283027).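 For AC50: curves fitted both ways versus DMSO so AC50 may be loss or gain.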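 Note: cells exposed to compound for 24 h before staining.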 To be noted: primary human endothelial cells (HUVEC). In outline:
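Human umbilical vein endothelial cells, 24 h after chemical dosing; total protein measured by 0.1% sulforhodamine B staining after 10% TCA fixation, read at 560 nm. Bidirectional fitting against DMSO.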

Experiment [16] can be described thus: BSK_BE3C_SRB: Viability Assessment in the BioMAP Diversity Plus: BE3C Assay (AID 2283028).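 For AC50: fitted both ways so AC50 may mark signal gain or loss versus DMSO.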 The conditions noted are these: primary human bronchial epithelial cells. The gist of the method: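 Cells (human bronchial epithelial, primary) are treated with chemicals, and after 24 h the parallel cultures are fixed in 10% TCA. These are then stained with 0.1% SRB and read at 560 nm. Gain or loss of signal is fitted relative to DMSO.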

Read-out in experiment [17]: Thrombomodulin, THBD (gene 7056)
Kind of experiment: BSK_3C_Thrombomodulin: BioMAP Diversity Plus: 3C Assay for Thrombomodulin Biomarker Activity (AID 2283029). To be noted: primary human endothelial cells (HUVEC); actives raise or lower the signal. In outline: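 Thrombomodulin ELISA, human primary HUVEC, 24 h post-dose; data fitted in both directions relative to DMSO.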

Experiment [18] has as its target human RAR-related Orphan Receptor gamma (RORg), RORC (gene 6097) (UniProt P51449). Kind of experiment: ATG_RORg_TRANS: Attagene TRANS-FACTORIAL HepG2 Assay for human RAR-related Orphan Receptor gamma (RORg) (AID 2283011; active = hit-call score of the fitted dose curve at least 0.9, where 1 is the maximum). In outline: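 First, HepG2 liver cells were transfected with GAL4-UAS-driven reporter constructs and the RORg-Gal4 fusion. Next, they were treated with chemical for 24 h. Finally, reporter mRNA was quantified by RT-PCR and capillary electrophoresis, with upward activity fitted against DMSO.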

Read-out in experiment [19]: Pselectin, SELP (gene 6403)
Kind of experiment: BSK_4H_Pselectin: BioMAP Diversity Plus: 4H Assay for Pselectin Biomarker Activity (AID 2283026). The conditions noted are these: primary human endothelial cells (HUVEC); actives raise or lower the signal. The gist of the method: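 Human vascular endothelium from umbilical vein; P-selectin measured by ELISA at 24 h post-dose, with cytotoxicity checked by sulforhodamine B total-protein staining in parallel cultures (0.1% SRB after 10% TCA fixation, read at 560 nm).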

Experiment [20] concerns the target human Thyroid Receptor alpha (THRa1), THRA (gene 7067) (UniProt P10827). The experiment is described as follows: ATG_THRa1_TRANS: Attagene TRANS-FACTORIAL HepG2 Assay for human Thyroid Receptor alpha (THRa1) (AID 2283014; active = hit-call score of the fitted dose curve at least 0.9, where 1 is the maximum). The gist of the method:
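Reporter transcript induction, read by capillary electrophoresis of 6-FAM-labelled RT-PCR products, reflects activity of a transfected THRa1-Gal4 fusion in HepG2 liver cells. Cells were dosed for 24 h; activity was fitted in the positive direction against DMSO.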

Molecules are shown by their SMILES. Results filed as inconclusive are left out. Activity calls are given as the source filed them. Rule for the calls, unless noted: active = hit-call score of the fitted dose curve at least 0.9, where 1 is the maximum; inactive = score below 0.9.

Drawing on PubChem BioAssay (EPA / NIEHS), this text covers outcome and AC50 for eight compounds.

Chain of E-selectin (Homo sapiens) (P16581 whole entry, looked up): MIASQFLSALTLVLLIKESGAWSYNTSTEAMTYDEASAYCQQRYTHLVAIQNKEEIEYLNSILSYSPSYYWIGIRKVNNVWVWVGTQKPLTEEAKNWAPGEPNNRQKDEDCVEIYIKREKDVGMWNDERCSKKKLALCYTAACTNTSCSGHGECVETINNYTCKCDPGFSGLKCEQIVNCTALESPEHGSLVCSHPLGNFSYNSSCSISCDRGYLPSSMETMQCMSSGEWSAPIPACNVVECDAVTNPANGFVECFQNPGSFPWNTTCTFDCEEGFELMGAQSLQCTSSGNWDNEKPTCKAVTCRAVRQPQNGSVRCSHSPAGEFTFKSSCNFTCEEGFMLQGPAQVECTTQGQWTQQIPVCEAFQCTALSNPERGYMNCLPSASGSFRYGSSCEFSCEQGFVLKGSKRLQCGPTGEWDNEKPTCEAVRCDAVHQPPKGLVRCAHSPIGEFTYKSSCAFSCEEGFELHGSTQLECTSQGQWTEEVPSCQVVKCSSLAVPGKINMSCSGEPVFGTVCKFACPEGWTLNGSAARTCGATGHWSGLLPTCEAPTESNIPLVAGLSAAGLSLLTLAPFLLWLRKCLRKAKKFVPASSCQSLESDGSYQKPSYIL
Chain of human RAR-related Orphan Receptor gamma (RORg), RORC (gene 6097) (P51449 whole entry, looked up, the tested form may be a part): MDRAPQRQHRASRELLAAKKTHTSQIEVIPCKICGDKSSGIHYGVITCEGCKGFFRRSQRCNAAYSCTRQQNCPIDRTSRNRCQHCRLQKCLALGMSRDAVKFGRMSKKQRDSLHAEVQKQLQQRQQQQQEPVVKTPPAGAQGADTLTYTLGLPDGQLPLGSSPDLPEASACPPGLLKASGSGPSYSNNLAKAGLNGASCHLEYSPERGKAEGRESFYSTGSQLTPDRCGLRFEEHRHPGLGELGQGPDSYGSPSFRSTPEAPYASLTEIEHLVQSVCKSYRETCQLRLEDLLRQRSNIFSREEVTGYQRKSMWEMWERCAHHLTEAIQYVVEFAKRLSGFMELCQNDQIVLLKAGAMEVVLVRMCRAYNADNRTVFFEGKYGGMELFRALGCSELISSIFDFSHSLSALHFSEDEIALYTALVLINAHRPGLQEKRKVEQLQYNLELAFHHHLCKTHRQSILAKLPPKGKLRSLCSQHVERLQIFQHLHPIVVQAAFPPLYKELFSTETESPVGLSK
Chain of human Retinoid X Receptor beta (RXRb), RXRB (gene 6257) (P28702 whole entry, looked up): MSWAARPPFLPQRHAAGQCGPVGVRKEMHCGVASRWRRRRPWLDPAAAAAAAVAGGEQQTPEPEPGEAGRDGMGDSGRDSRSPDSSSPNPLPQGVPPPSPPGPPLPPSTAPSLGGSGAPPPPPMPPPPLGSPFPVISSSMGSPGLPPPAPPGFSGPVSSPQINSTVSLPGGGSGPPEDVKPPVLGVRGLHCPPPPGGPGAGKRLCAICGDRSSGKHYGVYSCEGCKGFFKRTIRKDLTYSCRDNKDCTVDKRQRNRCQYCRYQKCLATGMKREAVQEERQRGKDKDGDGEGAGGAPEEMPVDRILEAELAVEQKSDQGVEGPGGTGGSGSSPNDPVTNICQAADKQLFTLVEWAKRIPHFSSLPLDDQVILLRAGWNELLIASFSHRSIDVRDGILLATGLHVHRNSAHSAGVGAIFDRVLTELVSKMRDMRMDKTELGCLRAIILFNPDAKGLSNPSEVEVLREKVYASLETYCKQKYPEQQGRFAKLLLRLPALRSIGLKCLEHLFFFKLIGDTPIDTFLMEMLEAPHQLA
Chain of Retinoic acid receptor RXR-alpha (Homo sapiens) (P19793 whole entry, looked up, the tested form may be a part): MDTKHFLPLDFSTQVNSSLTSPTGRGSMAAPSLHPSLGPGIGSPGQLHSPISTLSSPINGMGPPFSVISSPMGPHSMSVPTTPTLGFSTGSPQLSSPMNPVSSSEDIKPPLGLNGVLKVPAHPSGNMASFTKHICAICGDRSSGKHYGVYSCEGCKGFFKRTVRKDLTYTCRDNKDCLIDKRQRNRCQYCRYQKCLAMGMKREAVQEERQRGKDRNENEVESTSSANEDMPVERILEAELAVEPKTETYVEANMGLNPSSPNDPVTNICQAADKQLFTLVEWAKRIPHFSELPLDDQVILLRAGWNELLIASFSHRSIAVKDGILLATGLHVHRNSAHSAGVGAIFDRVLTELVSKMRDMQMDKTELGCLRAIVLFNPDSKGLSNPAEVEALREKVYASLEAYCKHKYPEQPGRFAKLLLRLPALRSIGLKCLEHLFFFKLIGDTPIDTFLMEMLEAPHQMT
Chain of human RAR-related Orphan Receptor beta (RORb), RORB (gene 6096) (Q92753 whole entry, looked up, the tested form may be a part): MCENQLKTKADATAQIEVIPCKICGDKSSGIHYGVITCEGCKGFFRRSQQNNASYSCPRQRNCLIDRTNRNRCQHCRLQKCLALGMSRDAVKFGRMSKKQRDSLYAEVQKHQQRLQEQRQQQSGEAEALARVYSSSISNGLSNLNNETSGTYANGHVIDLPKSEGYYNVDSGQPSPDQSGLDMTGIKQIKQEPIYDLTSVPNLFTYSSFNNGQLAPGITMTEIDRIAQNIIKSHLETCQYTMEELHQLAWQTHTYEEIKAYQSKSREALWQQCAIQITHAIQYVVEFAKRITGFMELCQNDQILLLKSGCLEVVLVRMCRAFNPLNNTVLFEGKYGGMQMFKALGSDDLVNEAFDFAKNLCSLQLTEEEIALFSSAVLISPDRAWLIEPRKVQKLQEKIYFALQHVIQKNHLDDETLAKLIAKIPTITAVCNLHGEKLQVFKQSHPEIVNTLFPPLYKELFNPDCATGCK
Chain of human Vitamin D Receptor (VDR), VDR (gene 7421) (P11473 whole entry, looked up, the tested form may be a part): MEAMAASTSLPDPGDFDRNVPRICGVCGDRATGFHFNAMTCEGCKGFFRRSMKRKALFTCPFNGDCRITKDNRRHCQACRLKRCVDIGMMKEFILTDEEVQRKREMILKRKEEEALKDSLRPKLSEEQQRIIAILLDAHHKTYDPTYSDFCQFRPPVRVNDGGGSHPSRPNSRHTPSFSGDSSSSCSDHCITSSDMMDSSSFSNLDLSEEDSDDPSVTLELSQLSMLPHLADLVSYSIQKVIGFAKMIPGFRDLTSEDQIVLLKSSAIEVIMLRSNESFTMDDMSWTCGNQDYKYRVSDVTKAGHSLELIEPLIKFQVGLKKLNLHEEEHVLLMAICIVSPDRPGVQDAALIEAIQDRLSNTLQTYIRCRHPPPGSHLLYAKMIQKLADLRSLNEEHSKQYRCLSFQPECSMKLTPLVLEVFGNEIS
Chain of human Thyroid Receptor alpha (THRa1), THRA (gene 7067) (P10827 whole entry, looked up, the tested form may be a part): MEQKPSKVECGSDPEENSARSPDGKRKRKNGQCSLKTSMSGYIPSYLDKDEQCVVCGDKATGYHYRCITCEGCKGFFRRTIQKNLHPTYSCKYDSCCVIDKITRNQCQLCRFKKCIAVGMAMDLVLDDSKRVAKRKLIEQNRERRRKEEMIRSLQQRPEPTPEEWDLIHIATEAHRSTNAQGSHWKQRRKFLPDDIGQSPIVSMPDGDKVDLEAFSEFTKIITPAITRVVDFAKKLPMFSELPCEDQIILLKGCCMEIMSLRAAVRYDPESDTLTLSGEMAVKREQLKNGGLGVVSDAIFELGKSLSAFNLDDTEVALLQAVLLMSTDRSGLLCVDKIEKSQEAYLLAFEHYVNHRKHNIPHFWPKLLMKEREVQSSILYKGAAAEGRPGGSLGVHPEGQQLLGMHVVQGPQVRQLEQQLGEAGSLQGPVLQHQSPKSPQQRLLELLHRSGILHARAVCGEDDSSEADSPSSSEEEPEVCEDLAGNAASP

Take `Nc1cc2c3c(c1)C(c1ccccc1)=N[C@@H](NC(=O)c1cccnc1)C(=O)N3CC2`: the result in experiment [1], in experiment [2], in [3], in experiment [4], in [5] and in [6] was inactive. Moreover, the result in experiment [7], in experiment [8], in experiment [9], in experiment [10], in experiment [11] and in [12] was inactive. The outcome in experiment [13], in [14], in [15], in experiment [16] and in experiment [17] was inactive.

Take `COP(=O)(O)OC`: the outcome in [18], in [4], in experiment [5], in [6], in experiment [7] and in experiment [8] was inactive. The outcome in experiment [9], in experiment [10], in experiment [12], in experiment [13], in [14] and in [15] was inactive. Further, the outcome in [16] and in experiment [17] was inactive.

Take `CC(C)(C)OOC(C)(C)C`: the compound was called inactive in experiment [1], in [2], in experiment [4], in experiment [5], in [7] and in experiment [8]. The result in experiment [9], in [10], in experiment [12], in experiment [13], in [14] and in [15] was inactive. Also, the result in [16] and in experiment [17] was inactive.

Consider `CO/N=C(/C(=O)OC)c1ccccc1COc1ccccc1C`, for which the compound was classed as inactive in experiment [1], in experiment [2], in experiment [3] and in experiment [11].

Broadly, the AC50 is the concentration giving half of the maximal activity seen. Turning to `CCCCCCCc1ccc(O)cc1`, the result in [1], in experiment [18], in [2], in experiment [11] and in [17] was inactive. For the same compound, the AC50 in experiment [4] is 35.2 µM (active); in experiment [5], 35.7 µM (active); in experiment [6], 37.6 µM (active); in experiment [7] it was 29.1 µM (active); in [8], 25.3 µM (active); in [9], 38.1 µM (active). Further, the AC50 in experiment [10] is 38.4 µM (active); in [12], 39.2 µM (active); in [13], 37.5 µM (active); in experiment [14] it was 22.3 µM (active); in [19], 30.9 µM (active); in [15] it was 36.1 µM (active). The AC50 in experiment [16] was 38.1 µM (active).

For `Cc1ccc(N)cc1N`, the call in experiment [1], in [2], in experiment [4], in experiment [5], in experiment [7] and in experiment [8] was inactive. For the same compound, the outcome in experiment [9], in experiment [10], in [12], in experiment [13], in experiment [14] and in experiment [15] was inactive. The outcome in experiment [16] and in experiment [17] was inactive.

In the case of `O=S(=O)(F)C(F)(F)C(F)(F)C(F)(F)C(F)(F)C(F)(F)C(F)(F)C(F)(F)C(F)(F)F`, the compound was classed as inactive in experiment [1], in experiment [2], in experiment [20], in experiment [4], in experiment [5] and in experiment [6]. The result in experiment [7], in [8], in [9], in [10], in [11] and in experiment [12] was inactive. Further, the outcome in experiment [13], in experiment [19], in experiment [15], in experiment [16] and in experiment [17] was inactive.

As for `N#Cc1c(-c2ccc(Cl)cc2)[nH]c(C(F)(F)F)c1Br`, the call in [1], in experiment [2], in experiment [3], in [20], in [4] and in experiment [10] was inactive. Further, the call in [11], in experiment [13] and in [16] was inactive. The AC50 in experiment [5] is 7.11 µM (active); in [7], 0.14 µM (active); in [8], 0.324 µM (active); in experiment [9], 0.0221 µM (active); in experiment [12] it was 1.61 µM (active); in experiment [14], 7.8 µM (active). The figures for the AC50 in [19], in experiment [15] and in experiment [17] were 0.117 µM (active), 0.0374 µM (active) and 5.07 µM (active), respectively.
